RORgamma inh – qHTS for inhibitors of ROR gamma transcriptional activity; Drosophila S2 Gal4-RORgamma UAS-luciferase reporter, 20 h; 310,000 tested, 5.4% active; Nuclear receptor ROR-gamma (Mus musculus), P51450; AID 2551, 2010; Potency, µM (series often up to 53.6 µM), for the others: at the highest dose activity change, negative = inhibition, usual class: inhibitors; further: potency means the concentration at half of the fitted maximal effect; nearly all actives have a fitted effect of over 60% in size
Target sequence (P51450 whole entry, looked up, the tested form may be a part): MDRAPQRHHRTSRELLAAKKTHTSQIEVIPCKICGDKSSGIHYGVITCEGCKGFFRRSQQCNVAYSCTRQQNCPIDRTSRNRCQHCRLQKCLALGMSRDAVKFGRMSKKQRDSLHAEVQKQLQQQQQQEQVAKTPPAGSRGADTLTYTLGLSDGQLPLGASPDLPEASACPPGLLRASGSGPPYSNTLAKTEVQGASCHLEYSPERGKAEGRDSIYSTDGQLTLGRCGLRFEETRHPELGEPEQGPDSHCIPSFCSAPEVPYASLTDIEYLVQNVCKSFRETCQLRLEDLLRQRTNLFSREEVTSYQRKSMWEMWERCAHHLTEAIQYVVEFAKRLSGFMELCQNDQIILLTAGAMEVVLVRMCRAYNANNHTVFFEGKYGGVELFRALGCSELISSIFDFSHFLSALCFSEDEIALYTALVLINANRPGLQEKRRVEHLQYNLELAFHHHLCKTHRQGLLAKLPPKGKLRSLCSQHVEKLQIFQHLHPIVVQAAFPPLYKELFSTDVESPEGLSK
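ROR gamma transcriptional activity was tracked as Gal4-UAS luciferase output in stably transfected Drosophila Schneider cells, with compound added 1 hr before 700 uM copper sulfate induction and a 20 hr ambient-temperature incubation.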
DT40 TDP1 CPT – qHTS for Inhibitors of human tyrosyl-DNA phosphodiesterase 1 (TDP1): qHTS in cells in presence of CPT; chicken DT40 Tdp1-/-;hTDP1 cells + 20 nM CPT, ATP luminescence, 48 h; Potency, µM (doses to about 46.2 µM), for the others: at the top dose activity change, negative = growth inhibition, usual class: inhibitors; 420,000 tested, 12% active; further: potency means the concentration at half of the fitted maximal effect; nearly all actives have a fitted effect of over 55% in size
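Cell growth measured by CellTiter-Glo luminescence after a minimum 48 h, 37 C compound exposure with 20 nM CPT in Tdp1-knockout DT40 cells stably expressing hTDP1, seeded 400/well; qHTS titration format.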
DT40 TDP1 no CPT – qHTS for Inhibitors of human tyrosyl-DNA phosphodiesterase 1 (TDP1): qHTS in cells in absence of CPT; DT40 Tdp1-/- hTDP1 cells, no CPT, ATP luminescence, 48 h; Potency, µM (doses to about 46.2 µM), inactives show at the top dose activity change, negative = growth inhibition, actives largely listed as inhibitors; 420,000 tested, 15% active; further: potency means the concentration at half of the fitted maximal effect; nearly all actives have a fitted effect of over 55% in size
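Seeded 400 DT40-hTDP1 cells/well (vehicle DMSO, no 20 nM CPT); pinned compounds; ≥48 hr at 37 °C; CellTiter-Glo luminescence as viability measure.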
IL-1B inflam inh – qHTS for Inhibitors of Inflammasome Signaling: IL-1-beta AlphaLISA Primary Screen | AID 743279, 2014 | THP-1 LPS/ATP IL-1B secretion, AlphaLISA, 16 h; active compounds read low | activity change, % at 57.5 µM | 360,000 tested, 4.7% active; in the data active means activity change below about -50%; inconclusive means mostly about -30% to -49%
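Secreted IL-1B measured by AlphaLISA bead assay after 16 h compound exposure of THP-1 cells; compounds (final up to 57.5 uM) added 1 h before LPS (250 ng/mL) and ATP (1.25 mM) stimulation; lower signal means less secretion.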
VP16 counter – VP16 counterscreen qHTS for inhibitors of ROR gamma transcriptional activity; Drosophila S2 Gal4-VP16 UAS-luciferase, luminescence, 20 h; Potency, µM (series often up to 53.6 µM), without a hit: top-dose activity, negative = inhibition, hits mostly inhibitors; 310,000 tested, 3.5% active;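 further: Gal4-VP16 expression switched on by copper sulfate through the metallothionein promoter; potency means the concentration at half of the fitted maximal effect; nearly all actives have a fitted effect of over 50% in size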
LDHA block – qHTS assay for inhibitors of human lactate dehydrogenase. L-lactate dehydrogenase A chain (Homo sapiens), P00338. purified LDHA, NADH/diaphorase-resazurin fluorescence; active compounds read low. activity change, % (values are at about 110 or 230 µM). 480,000 tested, 0.15% active. AID 1347041, 2019; in the data active means activity change below about -30%; inconclusive means mostly about -25% to -30%;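 further: plate controls were DMSO wells for no effect and wells without enzyme for full effect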
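LDH5 2 nM; NADH 0.06 mM, pyruvate 0.2 mM; 200 mM Tris pH 7.4, EDTA, Tween-20; 5 min RT. Detection: diaphorase 0.133 mg/mL + resazurin 37 µM, fluorescence ex540/em590 at 0 and 20 min; normalized to enzyme-free and DMSO wells.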
An asterisk follows results filed as active; ? = inconclusive; . = no result shown. Most compounds without a hit are left out; they make up all but 18% or so of the library. Unless noted, the call rests on the fitted dose curve; in most records, active means well fitted curve in the direction sought with a large enough effect; inconclusive means small, poorly fitted or top-dose-only effect, or another doubt; inactive means no such curve, though single readings can be large; an effect the other way counts as inactive or inconclusive. Unless noted, on the % scale 0 is the no-effect control and ±100 the full control effect.

SMILES	RORgamma inh	DT40 TDP1 CPT	DT40 TDP1 no CPT	IL-1B inflam inh	VP16 counter	LDHA block
CC(OC(=O)C1=COCCO1)C(=O)Nc1ccc(Oc2ccccc2)cc1 (stereo unspecified)	?	13µM*	?	-14	4%	-3
Cc1ccc(NC(=O)C(C)N2C(=O)C3CC=C(Cl)CC3C2=O)cc1 (stereo unspecified)	12%	-14%	12%	8	-6%	-3
Cc1cccc(NC(=O)c2ccc(CNS(=O)(=O)c3ccc4c(c3)C(C)(C)C(=O)N4C)cc2)c1	.	21µM*	12µM*	.	.	-5
COc1cc(NC(=O)c2ccc(S(=O)(=O)N(C)c3ccccc3OC)cc2)cc(OC)c1	.	18µM*	21µM*	-3	.	0
CCc1cccc2c(C(=O)CN3CCN(CC(=O)NC4CC4)CC3)c[nH]c12	.	.	.	.	.	8
CN1CCN(c2ncncc2-c2ccccc2Cl)CC1	-2%	8%	0%	.	12%	.
Cc1ccc(C(=O)c2cn(Cc3ccccc3F)c3cc4c(cc3c2=O)OCO4)cc1	.	?	21µM*	.	.	-2
COc1cc(-c2cc(C(=O)NCc3ccco3)c3ccccc3n2)cc(OC)c1OC	-9%	?	2.6µM*	-15	-1%	0
CCC(c1nnnn1C(C)(C)CC)N(CCCO)Cc1cc2cc(C)cc(C)c2[nH]c1=O (stereo unspecified)	-35%	?	21µM*	?	-8%	1
O=C(CCc1cc(Cl)no1)N(CCS(=O)(=O)N1CCOCC1)Cc1cccnc1	.	.	.	.	.	-4
Cc1cc(Cl)ccc1NS(=O)(=O)c1c(C(=O)N2CCC(C)CC2)c(C)n(C)c1C	.	?	16µM*	.	.	-1
O=C(NCCN1CCCCCC1)c1n[nH]c(=O)c2ccccc12	.	.	.	.	.	5
COc1ccc2cc(CN(CCCN3CCOCC3)Cc3nnnn3C3CCCCC3)c(=O)[nH]c2c1	6%	-29%	-7%	-11	-14%	9
Cc1ccc(-c2cc(C(=O)N3CCN(c4ccc(O)cc4)CC3)c3ccccc3n2)cc1	.	?	?	-24	.	-2
COc1ccc(-c2c(-c3cc(OC)cc(OC)c3)n(C)c3ccc(-c4ccc5cc[nH]c5c4)cc23)cc1	.	?	?	-2	.	0
CCCC(C)c1nnc(NC(=O)C2CCN(C(=O)c3ccccc3F)CC2)s1 (stereo unspecified)	.	.	.	.	.	-5
COCCNC(=O)C1CCN(C(=O)c2cc3sccc3n2Cc2ccc(F)cc2)CC1	?	?	?	52	-5%	-4
COC(=O)c1ccc(N=c2sc(C(=O)OC)cc(=O)n2C)cc1	5%	21µM*	26µM*	30	-1%	-1
O=C(Cc1ccc(Br)cc1)NCCc1ccc(Cl)cc1Cl	?	-25%	?	-60*	10%	0
COc1ccc(-n2cc(C(=O)O)c3ccccc3c2=O)cc1	-10%	-6%	-9%	8	4%	-17
O=C(/C=C/c1cccc2ccccc12)NC1CCCC1	.	.	.	.	.	6
CCOc1ccc(CNC(=O)c2cccn2-c2nnc(N3CCCCC3)s2)cc1OC	.	26µM*	16µM*	.	.	-2
CC(=O)c1c(N2CCN(Cc3ccccc3)CC2)nc(=S)n(Cc2ccccc2)c1C	-10%	16µM*	16µM*	6	?	2
CC1(C)NC(C(=O)O)Cc2c1[nH]c1ccccc21 (stereo unspecified)	1%	14%	2%	1	-15%	-10
COc1cc(CNC(=O)C23CC4CC(CC(C4)C2)C3)ccc1OC(F)F	.	.	.	.	.	8
SMILES	RORgamma inh	DT40 TDP1 CPT	DT40 TDP1 no CPT	IL-1B inflam inh	VP16 counter	LDHA block
COc1ccc(C(=O)N2CCC3(CCN(Cc4cc(C(F)(F)F)cc(C(F)(F)F)c4)CC3)CC2)cc1	1%	23µM*	?	.	-10%	.
CC(C)(C)OC(=O)CNC(=O)c1nc[nH]c1C(=O)NCc1ccccc1	7.1µM*	?	-16%	19	?	-7
CNC(=O)Nc1cccc(-c2ccnc(C)n2)c1	7%	7%	-8%	34	0%	-1
O=C(c1ccccc1)N1CCN(c2ccc(Cl)cc2)CC1	37%	?	?	-3	-9%	1
CN1C(=O)Cc2cc(-c3csc(NC4CCCC4)n3)ccc21	.	.	.	.	.	-1
COC(=O)c1ccc(NC2(C#N)C(=O)Nc3ccccc32)cc1 (stereo unspecified)	16%	?	23µM*	7	-3%	1
CC(C)(C)c1cnc(CN2CCCC2c2ccc[nH]2)o1 (stereo unspecified)	.	.	.	.	.	7
Cc1nc(-c2ccc(Cl)cc2)sc1C(=O)N1CCN(Cc2ccc(C#N)cc2)CC1	.	.	.	.	.	-8
O=C(O)c1ccc(CNCC(O)c2ccccc2)cc1 (stereo unspecified)	.	.	.	.	.	0
CCOC(=O)Cn1cnc2onc(-c3ccc(F)cc3)c2c1=O	.	-2%	0%	.	.	-2
CCC(Sc1nc2c(sc3ccccc32)c(=O)n1CCc1ccccc1)C(=O)N(CC)CC (stereo unspecified)	.	-26%	?	.	.	1
CCOc1cc(CNC(CC)CO)ccc1OCC(=O)Nc1cccc(C(F)(F)F)c1 (stereo unspecified)	31%	?	26µM*	-20	2%	-3
CCc1cc2c(COC(=O)c3cc(S(=O)(=O)N4CCOCC4)ccc3F)cc(=O)oc2cc1O	.	18µM*	?	-77*	.	-14
Cc1ccccc1NC(=O)c1onc2c1CCCC2	-33%	?	-29%	9	-4%	-7
Cc1cccc(C)c1NC(=O)Cn1cc(C=O)c2ccccc21	?	21µM*	8.2µM*	35	?	-14
C=CCNc1nc(-c2ccc3c(c2)C(C)C(=O)N3)cs1 (stereo unspecified)	.	.	.	.	.	-15
CCOc1ccc(S(=O)(=O)N2CCCC(C(=O)NCc3ccccn3)C2)cc1Cl (stereo unspecified)	.	?	16µM*	-26	.	-6
